From PubChem BioAssay AID1159580 (chemical genetic matrix, 2015)
Several values for one entry are separate records, joined by “and”; a condition that tells them apart may be missing. Identical values can stand only once. The whole screen tested about 5,500 compounds, of which about 2,000 (36%) were called active. Inconclusive results (about 18%) are left out. Cut-off read from the data, not from the text of the source: active = normalized growth mostly below about 0.91 (no sharp cut-off); inconclusive = no clear call, values can overlap the other calls; inactive = mostly above about 0.92. The list shows a part of the results.

Experiment: chemical genetic growth profiling, strain panel (AID 1159580);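 note: tested at 20 µM; growth read once vehicle control cultures reached saturation at 30 °C; 1 = growth at the plate median or of vehicle wells; lower values mean less growth of the strain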
Conditions: growth OD
[1] = S. cerevisiae deletion strains, locus YAL013W, strain DEP1, stronger effect = lower value
[2] = S. cerevisiae deletion strains, locus YBR229C, strain ROT2, stronger effect = lower value
[3] = S. cerevisiae deletion strains, locus YCL061C, strain MRC1, stronger effect = lower value
[4] = S. cerevisiae deletion strains, locus YDL101C, strain DUN1, stronger effect = lower value
[5] = S. cerevisiae deletion strains, locus YDR150W, strain NUM1, stronger effect = lower value
[6] = S. cerevisiae deletion strains, locus YEL061C, strain CIN8, stronger effect = lower value
[7] = S. cerevisiae deletion strains, locus YGR078C, strain PAC10, stronger effect = lower value
[8] = S. cerevisiae deletion strains, locus YGR229C, strain SMI1, stronger effect = lower value
[9] = S. cerevisiae deletion strains, locus YHR030C, strain SLT2, stronger effect = lower value
[10] = S. cerevisiae deletion strains, locus YHR087W, strain rtc3, stronger effect = lower value
[11] = S. cerevisiae deletion strains, locus YJR043C, strain POL32, stronger effect = lower value
[12] = S. cerevisiae deletion strains, locus YJR075W, strain HOC1, stronger effect = lower value
[13] = S. cerevisiae deletion strains, locus YLR039C, strain RIC1, stronger effect = lower value
[14] = S. cerevisiae deletion strains, locus YLR058C, strain SHM2 (second series), stronger effect = lower value
[15] = S. cerevisiae deletion strains, locus YLR085C, strain ARP6, stronger effect = lower value
[16] = S. cerevisiae deletion strains, locus YLR262C, strain YPT6, stronger effect = lower value
[17] = S. cerevisiae deletion strains, locus YML094W, strain GIM5, stronger effect = lower value
[18] = S. cerevisiae deletion strains, locus YMR219W, strain ESC1, stronger effect = lower value
[19] = S. cerevisiae deletion strains, locus YMR263W, strain SAP30, stronger effect = lower value
[20] = S. cerevisiae deletion strains, locus YNL153C, strain GIM3, stronger effect = lower value
[21] = S. cerevisiae deletion strains, locus YNL298W, strain CLA4 (second series), stronger effect = lower value
[22] = S. cerevisiae deletion strains, locus YNL322C, strain KRE1, stronger effect = lower value
[23] = S. cerevisiae deletion strains, locus YNR030W, strain Alg12, stronger effect = lower value
[24] = S. cerevisiae deletion strains, locus YPL055C, strain LGE1, stronger effect = lower value
[25] = S. cerevisiae deletion strains, locus YPL241C, strain CIN2, stronger effect = lower value
[26] = S. cerevisiae deletion strains, locus YPR135W, strain CTF4, stronger effect = lower value

Measured: normalized growth

O=C(OCCNc1ccc([N+](=O)[O-])cn1)c1ccc([N+](=O)[O-])o1
inactive: S. cerevisiae deletion strains, locus YAR019C, strain CDC15, stronger effect = lower value 0.898 | S. cerevisiae deletion strains, locus YBL105C, strain PKC1, stronger effect = lower value 0.927 | S. cerevisiae deletion strains, locus YBR135W, strain CKS1, stronger effect = lower value 0.922 | S. cerevisiae deletion strains, locus YBR136W, strain MEC1, stronger effect = lower value 0.919 | S. cerevisiae deletion strains, locus YBR160W, strain CDC28, stronger effect = lower value 0.92 | S. cerevisiae deletion strains, locus YDL017W, strain CDC7, stronger effect = lower value 0.932 | S. cerevisiae deletion strains, locus YDL028C, strain MPS1, stronger effect = lower value 0.917 | [4] 0.947 and 0.908 | S. cerevisiae deletion strains, locus YDL108W, strain KIN28, stronger effect = lower value 0.922 | S. cerevisiae deletion strains, locus YDL134C, strain PPH21, stronger effect = lower value 0.961 | S. cerevisiae deletion strains, locus YDL214C, strain PRR2, stronger effect = lower value 0.742 | S. cerevisiae deletion strains, locus YDR054C, strain cdc34, stronger effect = lower value 0.898 | [5] 0.866 | S. cerevisiae deletion strains, locus YDR477W, strain SNF1, stronger effect = lower value 0.829 | [6] 0.931 | S. cerevisiae deletion strains, locus YER123W, strain YCK3, stronger effect = lower value 0.673 | S. cerevisiae deletion strains, locus YER133W, strain GLC7, stronger effect = lower value 0.771 | S. cerevisiae deletion strains, locus YFL009W, strain cdc4, stronger effect = lower value 0.903 | S. cerevisiae deletion strains, locus YFL029C, strain CAK1, stronger effect = lower value 0.894 | S. cerevisiae deletion strains, locus YFR003C, strain YPI1, stronger effect = lower value 0.924 | S. cerevisiae deletion strains, locus YFR028C, strain CDC14, stronger effect = lower value 0.91 | S. cerevisiae deletion strains, locus YGR040W, strain KSS1, stronger effect = lower value 0.735 | S. cerevisiae deletion strains, locus YGR052W, strain FMP48, stronger effect = lower value 0.735 | [8] 0.979 | S. cerevisiae deletion strains, locus YHR079C, strain IRE1, stronger effect = lower value 0.67 | S. cerevisiae deletion strains, locus YHR082C, strain KSP1, stronger effect = lower value 0.914 | S. cerevisiae deletion strains, locus YHR205W, strain SCH9, stronger effect = lower value 0.663 | S. cerevisiae deletion strains, locus YIL147C, strain SLN1, stronger effect = lower value 0.931 | S. cerevisiae deletion strains, locus YJL095W, strain BCK1, stronger effect = lower value 0.677 | S. cerevisiae deletion strains, locus YJL128C, strain PBS2, stronger effect = lower value 0.895 | S. cerevisiae deletion strains, locus YJL157C, strain FAR1, stronger effect = lower value 0.788 | S. cerevisiae deletion strains, locus YJR016C, strain ILV3, stronger effect = lower value 0.942 | [11] 0.968 | S. cerevisiae deletion strains, locus YJR066W, strain TOR1, stronger effect = lower value 0.78 | S. cerevisiae deletion strains, locus YKL101W, strain HSL1, stronger effect = lower value 0.737 | S. cerevisiae deletion strains, locus YKL193C, strain SDS22, stronger effect = lower value 0.899 | S. cerevisiae deletion strains, locus YKL203C, strain TOR2, stronger effect = lower value 0.822 | [14] 0.943 | S. cerevisiae deletion strains, locus YLR133W, strain CKI1, stronger effect = lower value 0.813 | S. cerevisiae deletion strains, locus YLR403W, strain SFP1, stronger effect = lower value 0.845 | [17] 0.896 | S. cerevisiae deletion strains, locus YMR001C, strain CDC5, stronger effect = lower value 0.915 | S. cerevisiae deletion strains, locus YMR205C, strain PFK2 (second series), stronger effect = lower value 0.884 | S. cerevisiae deletion strains, locus YMR277W, strain FCP1, stronger effect = lower value 0.904 | S. cerevisiae deletion strains, locus YMR307W, strain GAS1, stronger effect = lower value 0.817 | S. cerevisiae deletion strains, locus YNL006W, strain LST8, stronger effect = lower value 0.933 | S. cerevisiae deletion strains, locus YNL020C, strain ARK1, stronger effect = lower value 0.81 | [20] 0.957 | S. cerevisiae deletion strains, locus YNL161W, strain CBK1, stronger effect = lower value 0.902 | S. cerevisiae deletion strains, locus YNL183C, strain NPR1, stronger effect = lower value 0.684 | S. cerevisiae deletion strains, locus YNL207W, strain RIO2, stronger effect = lower value 0.9 | S. cerevisiae deletion strains, locus YNL222W, strain SSU72, stronger effect = lower value 0.915 | [21] 0.956 | S. cerevisiae deletion strains, locus YNL307C, strain MCK1 (second series), stronger effect = lower value 0.709 | S. cerevisiae deletion strains, locus YOL006C, strain TOP1, stronger effect = lower value 0.831 | S. cerevisiae deletion strains, locus YOL078W, strain AVO1, stronger effect = lower value 0.902 | S. cerevisiae deletion strains, locus YOL136C, strain PFK27, stronger effect = lower value 0.697 | S. cerevisiae deletion strains, locus YOR061W, strain CKA2, stronger effect = lower value 0.735 | S. cerevisiae deletion strains, locus YOR119C, strain RIO1, stronger effect = lower value 0.838 | S. cerevisiae deletion strains, locus YOR329C, strain SCD5, stronger effect = lower value 0.921 | S. cerevisiae deletion strains, locus YPL031C, strain PHO85, stronger effect = lower value 0.814 | S. cerevisiae deletion strains, locus YPL204W, strain HRR25, stronger effect = lower value 0.749 | S. cerevisiae deletion strains, locus YPL209C, strain IPL1, stronger effect = lower value 0.921 | [25] 0.931 | S. cerevisiae deletion strains, locus YPR025C, strain CCL1, stronger effect = lower value 0.929 | S. cerevisiae deletion strains, locus YPR106W, strain ISR1, stronger effect = lower value 0.945 | S. cerevisiae deletion strains, locus YPR111W, strain DBF20, stronger effect = lower value 0.888 | [26] 0.944 | S. cerevisiae deletion strains, strain NNK1, stronger effect = lower value 0.913 | S. cerevisiae deletion strains, strain TSCII, stronger effect = lower value 0.894
active: [1] 0.848 | [2] 0.816 | [3] 0.86 | S. cerevisiae deletion strains, locus YDL132W, strain cdc53, stronger effect = lower value 0.888 | S. cerevisiae deletion strains, locus YDR052C, strain DBF4, stronger effect = lower value 0.81 | S. cerevisiae deletion strains, locus YDR226W, strain ADK1, stronger effect = lower value 0.887 | S. cerevisiae deletion strains, locus YFR019W, strain FAB1, stronger effect = lower value 0.583 | [7] 0.786 | S. cerevisiae deletion strains, locus YGR092W, strain DBF2, stronger effect = lower value 0.17 | [10] 0.744 | S. cerevisiae deletion strains, locus YJL187C, strain SWE1, stronger effect = lower value 0.86 | S. cerevisiae deletion strains, locus YJR066W, strain TOR1 (second series), stronger effect = lower value 0.391 | [12] 0.795 | S. cerevisiae deletion strains, locus YKL048C, strain ELM1, stronger effect = lower value 0.772 | S. cerevisiae deletion strains, locus YKL067W, strain YNK1, stronger effect = lower value 0.708 | [13] 0.449 | [15] 0.727 | S. cerevisiae deletion strains, locus YLR113W, strain HOG1, stronger effect = lower value 0.444 | [16] 0.703 | S. cerevisiae deletion strains, locus YML070W, strain DAK1, stronger effect = lower value 0.609 | [18] 0.809 | [19] 0.827 | [22] 0.913 | [23] 0.776 | S. cerevisiae deletion strains, locus YOR231W, strain MKK1, stronger effect = lower value 0.572 | [24] 0.738 | S. cerevisiae deletion strains, locus YPL153C, strain RAD53, stronger effect = lower value 0.351 | S. cerevisiae deletion strains, locus YPL256C, strain CLN2, stronger effect = lower value 0.624
0.885 (inactive) and 0.148 (active): [9]

Cc1cc(S(=O)(=O)NC(Cc2ccc([N+](=O)[O-])cc2)C(=O)O)c(Cl)cc1Cl (configuration not stated)
inactive: [1] 1.01 | [2] 0.996 | [3] 1 | [4] 0.997 | [5] 0.927 | [6] 1.01 | [7] 1 | [8] 1.01 | [9] 1.07 | [10] 1 | [11] 0.998 | [12] 1 | [13] 1.01 | [14] 1 | [15] 1.02 | [16] 1 | [17] 1.02 | [18] 0.995 | [19] 1 | S. cerevisiae deletion strains, locus YNL128W, strain TEP1, stronger effect = lower value 1 | [20] 0.995 | [21] 1.01 | [22] 1 | [23] 1.01 | [24] 1.04 | [25] 1.02 | [26] 0.988 | S. cerevisiae strains, strain wild type, stronger effect = lower value 1.01
